Results filed as inconclusive are left out. A number with no mark means an inactive call. The source made the active and inactive calls. The call rests on the fitted dose curve. Non-standard residues stand in square brackets, D forms with d. Residues, ends and D or L forms follow the SMILES beside them. pGlu = O=C1CC[C@@H](C(=O)O)N1
Assay: qHTS assay to identify small molecule antagonists of the estrogen receptor alpha (ER-alpha) signaling pathway - cell viability counter screen (AID 743074);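 further: HEK293 cells carrying ER-alpha-UAS-bla reporter stimulated with 17beta-estradiol; nearly all actives have a fitted effect of over 45% in size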
Details: ERalpha-bla HEK293 viability, CellTiter-Glo luminescence, 18 h; series mostly up to 69.4 µM; activity, negative = cytotoxicity: at the top concentration
In the case of `CN[C@@H]1CCc2[nH]c3ccc(C(N)=O)cc3c2C1`, the “activity, negative = cytotoxicity” value is reported as -14.3%.
With `FC(F)(F)C(F)(F)C(F)(F)C(F)(F)C(F)(F)C(F)(F)F` the “activity, negative = cytotoxicity” value was -2.52%.
In the case of `Nc1ncnc2c1ncn2CCOCP(=O)(O)O`, the “activity, negative = cytotoxicity” value is reported as 6.84%.
For `C/C(=C(\CCOC(=O)c1ccccc1)SS/C(CCOC(=O)c1ccccc1)=C(/C)N(C=O)Cc1cnc(C)nc1N)N(C=O)Cc1cnc(C)nc1N`, the “activity, negative = cytotoxicity” value was -13.8%.
With `CCOc1cc(-c2nccc3cc(OC)c(OC)cc23)cc(OCC)c1OCC` the “activity, negative = cytotoxicity” value was -19.4%.
In the case of `CC(=O)N=c1sc(S(N)(=O)=O)nn1C`, the “activity, negative = cytotoxicity” value is reported as 4.28% [at 32.6 µM].
In the case of `CN1[C@@H]2CCC[C@H]1CC(NC(=O)c1nn(C)c3ccccc13)C2` (stereo not given in full), the “activity, negative = cytotoxicity” value is reported as 5.43%.
With `O=C(O[C@H]1CN2CCC1CC2)N1CCc2ccccc2[C@@H]1c1ccccc1` the “activity, negative = cytotoxicity” value was 7.11%.
With `CCC[C@@]1(CCc2ccccc2)CC(O)=C([C@H](CC)c2cccc(NS(=O)(=O)c3ccc(C(F)(F)F)cn3)c2)C(=O)O1` the “activity, negative = cytotoxicity” value was -29.9%.
For `CCCCc1cc2c(=O)c(C(=O)OC)c[nH]c2cc1OCc1ccccc1`, the “activity, negative = cytotoxicity” value was 16.9%.
With `CCNC(=O)[C@@H]1CCCN1C(=O)[C@H](CCCN=C(N)N)NC(=O)[C@H](CC(C)C)NC(=O)[C@@H](Cc1c[nH]c2ccccc12)NC(=O)[C@H](Cc1ccc(O)cc1)NC(=O)[C@H](CO)NC(=O)[C@H](Cc1c[nH]c2ccccc12)NC(=O)[C@H](Cc1cnc[nH]1)NC(=O)[C@@H]1CCC(=O)N1` the Potency was 10.7 µM (active).
With `C/C=C(/CC[C@@H](C)[C@H]1CC[C@H]2C3=CC[C@H]4[C@H](C)[C@@H](O)CC[C@]4(C)[C@H]3CC[C@]12C)C(C)C` the “activity, negative = cytotoxicity” value was -15.8%.
In the case of `COc1ccccc1N1CCN(CCCC(=O)c2ccc(F)cc2)CC1`, the “activity, negative = cytotoxicity” value is reported as -1.62%.
With `C[C@H](N)C(=O)N[C@@H](C)P(=O)(O)O` the “activity, negative = cytotoxicity” value was -5.99%.
For `NC[C@@H]1O[C@H](O[C@H]2[C@@H](O)[C@H](O[C@@H]3[C@@H](O)[C@H](N)C[C@H](N)[C@H]3O[C@H]3O[C@H](CO)[C@@H](O)[C@H](O)[C@H]3N)O[C@@H]2CO)[C@H](N)[C@@H](O)[C@@H]1O`, the “activity, negative = cytotoxicity” value was 6.19%.
In the case of `O=P(O)(O)C(Sc1ccc(Cl)cc1)P(=O)(O)O`, the “activity, negative = cytotoxicity” value is reported as 17.1%.
With `CC[C@H](C)[C@H](NC(=O)[C@H](Cc1ccccc1)NC(=O)[C@H](C)NC(=O)[C@H](CC(=O)O)NC(=O)[C@H](CCCCN)NC(=O)[C@H](CO)NC(=O)[C@@H]1CCCN1C(=O)[C@@H]1CCC(=O)N1)C(=O)NCC(=O)N[C@@H](CC(C)C)C(=O)N[C@@H](CCSC)C(N)=O` ([pGlu]PSKDAFIGLM-NH2) the “activity, negative = cytotoxicity” value was 13.8%.
For `Cc1cccc(Nc2ncccc2C(=O)O)c1C`, the “activity, negative = cytotoxicity” value was -9.11%.
For `OCCO[C@@H]1[C@@H](O)[C@H](O)[C@@H](CO)O[C@@H]1O`, the “activity, negative = cytotoxicity” value was 3.05%.
In the case of `N[C@H](CCC(=O)O)C(=O)O`, the “activity, negative = cytotoxicity” value is reported as 12.9%.
In the case of `CC(O)CN(C)C` (stereo not given), the “activity, negative = cytotoxicity” value is reported as 6.47%.
For `Cc1ccc(C2(O)CCN(CCCC(=O)c3ccc(F)cc3)CC2)cc1`, the “activity, negative = cytotoxicity” value was 10.7%.
With `CO[C@H]1O[C@@H]2O[C@@]3(C)CC[C@H]4[C@H](C)CC[C@@H]([C@H]1C)[C@@]24OO3` the “activity, negative = cytotoxicity” value was 22.2%.
With `CC1=C(/C=C/C(C)=C/C=C/C(C)=C/C(=O)Oc2c(C)c(C)c3c(c2C)CC[C@@](C)(CCC[C@H](C)CCC[C@H](C)CCCC(C)C)O3)C(C)(C)CCC1` the “activity, negative = cytotoxicity” value was 14.6%.
With `O=C(Cn1c(=O)sc2ccc(Cl)cc21)N1CCN(CCO)CC1` the “activity, negative = cytotoxicity” value was -16.7%.
With `NS(=O)(=O)c1cc2c(cc1Cl)NC(Cc1ccccc1)NS2(=O)=O` (stereo not given) the “activity, negative = cytotoxicity” value was -11%.
For `c1cnc2cc3c(cc2n1)[C@@H]1CNC[C@H]3C1`, the “activity, negative = cytotoxicity” value was 20.9%.
In the case of `NCCCC[C@H](NC(=O)[C@@H]1CCCN1C(=O)[C@@H]1CSSC[C@H](N)C(=O)N[C@@H](Cc2ccccc2)C(=O)N[C@@H](Cc2ccccc2)C(=O)N[C@@H](CCC(N)=O)C(=O)N[C@@H](CC(N)=O)C(=O)N1)C(=O)NCC(N)=O`, the “activity, negative = cytotoxicity” value is reported as 9.7%.
For `c1ccc2c(c1)Sc1ccccc1N2CCN1CCCC1`, the “activity, negative = cytotoxicity” value was 18.2%.
With `CCCCC(=O)OCC(=O)[C@]1(O)Cc2c(O)c3c(c(O)c2[C@@H](O[C@H]2C[C@H](NC(=O)C(F)(F)F)[C@H](O)[C@H](C)O2)C1)C(=O)c1c(OC)cccc1C3=O` the “activity, negative = cytotoxicity” value was 16.4%.

Source: PubChem BioAssay (Tox21)
On the % scale 0 is the no-effect control and ±100 the full control effect; potency means the concentration at half of the fitted maximal effect.
